Structures are written as SMILES. Counter-ions that a name gives are not always drawn. ± gives the standard deviation of the averaged measurements. Whole data set: some 1,300 compounds, median “normalised cell viability” near 1, cut for the lowest 2% near 0.14. For the sample, the lowest values were picked, then their nearest neighbours and some compounds at random.

The assay relates to V-C8 (BRCA2-deficient hamster cells). Kind of assay: normalised cell viability (fraction of plate median); higher = more viable cells (less toxic). The following applies: 5 µM. Summed up: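 Hamster V-C8 cells with and without restored BRCA2 were exposed in 96-well plates to library drugs at 5 μM for 3 days (screen 1) or 6 days (screen 2). Cell viability was scored by resazurin assay, then median-plate normalised, averaging triplicate wells.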

Turning to `CCCCCNC(=N)N/N=C/c1c[nH]c2ccc(OC)cc12` [Tegaserod maleate], the normalised cell viability reads like this: (treatment time: 3 days) 0.124 ± 0.011; (treatment time: 6 days) 0.164 ± 0.016.

`NS(=O)(=O)Cc1noc2ccccc12` [Zonisamide] registered a normalised cell viability (treatment time: 3 days) of 1.01 ± 0.036 and a normalised cell viability (treatment time: 6 days) of 1.03 ± 0.065.

`c1ccc(CNc2ncnc3nc[nH]c23)cc1` [Aminopurine, 6-benzyl]: the normalised cell viability runs as follows: (treatment time: 3 days) 0.947 ± 0.1; (treatment time: 6 days) 0.94 ± 0.075.

`Nc1c2ccccc2nc2ccccc12` [Aminacrine] came in with a normalised cell viability (treatment time: 3 days) of 0.127 ± 0.015 and a normalised cell viability (treatment time: 6 days) of 0.164 ± 0.015.

Take `CCCCc1cc2ccccc2c(OCCN(C)C)n1` [Dimethisoquin hydrochloride]: the normalised cell viability stood at 1.03 ± 0.087 (treatment time: 3 days) and 1.04 ± 0.05 (treatment time: 6 days).

On to `CN(C)[C@@H]1C(O)=C(C(N)=O)C(=O)[C@@]2(O)C(O)=C3C(=O)c4c(O)cccc4[C@@](C)(O)[C@H]3[C@H](O)[C@@H]12` [Oxytetracycline dihydrate], for which the normalised cell viability (treatment time: 3 days) worked out at 0.991 ± 0.015 and the normalised cell viability (treatment time: 6 days) turned out to be 0.945 ± 0.05.

With `CCN(CC)CCOC(=O)C(c1ccccc1)c1ccccc1` [Adiphenine hydrochloride], the normalised cell viability reads like this: (treatment time: 3 days) 0.976 ± 0.021; (treatment time: 6 days) 1.02 ± 0.039.

For `CC(=C(CCO)SSCC1CCCO1)N(C=O)Cc1cnc(C)nc1N` (stereo in doubt) [Fursultiamine Hydrochloride], the normalised cell viability reads like this: (treatment time: 3 days) 1.03 ± 0.025; (treatment time: 6 days) 1.03 ± 0.0084.

As to `OCC(O)CN1CCN(c2ccccc2)CC1` (racemic) [Dropropizine (R,S)], the normalised cell viability runs as follows: (treatment time: 3 days) 0.964 ± 0.051; (treatment time: 6 days) 1.01 ± 0.057.

Take `COC(=O)Nc1nc2cc([S+]([O-])c3ccccc3)ccc2[nH]1` (centres undefined) [Oxfendazol]: the normalised cell viability was determined as 0.712 ± 0.076 (treatment time: 3 days) and 0.775 ± 0.014 (treatment time: 6 days).

Regarding `COc1cc([C@@H]2c3cc4c(cc3[C@@H](O[C@@H]3O[C@@H]5CO[C@@H](C)O[C@H]5[C@H](O)[C@H]3O)[C@H]3COC(=O)[C@H]23)OCO4)cc(OC)c1O` [Etoposide], the normalised cell viability (treatment time: 3 days) turned out to be 0.155 ± 0.0057 and the normalised cell viability (treatment time: 6 days) came out at 0.133 ± 0.017.

`CCN(CC)CCCC(C)Nc1ccnc2cc(Cl)ccc12` (centres undefined) [Chloroquine diphosphate] gave a normalised cell viability (treatment time: 3 days) of 0.756 ± 0.026 and a normalised cell viability (treatment time: 6 days) of 0.76 ± 0.0079.

Regarding `Cc1nc(=O)c2cc(CN(C)c3ccc(C(=O)N[C@@H](CCC(=O)O)C(=O)O)s3)ccc2[nH]1` [Raltitrexed], the normalised cell viability reads like this: (treatment time: 3 days) 0.332 ± 0.028; (treatment time: 6 days) 0.432 ± 0.075.

Turning to `CN1CCCN=C1/C=C/c1cccs1` [Pyrantel tartrate], the normalised cell viability came out at 1.06 ± 0.019 (treatment time: 3 days) and 1.02 ± 0.079 (treatment time: 6 days).

As for `Cc1ccccc1C(OCCN(C)C)c1ccccc1` (centres undefined) [Orphenadrine hydrochloride], the normalised cell viability was found to be 1.05 ± 0.14 (treatment time: 3 days) and 0.964 ± 0.14 (treatment time: 6 days).

For `Nc1cc(-c2ccncc2)c[nH]c1=O` [Amrinone], the normalised cell viability amounted to 0.938 ± 0.029 (treatment time: 3 days) and 0.951 ± 0.018 (treatment time: 6 days).

With `C[C@H](O)C(=O)Nc1c(I)c(C(=O)NC(CO)CO)c(I)c(C(=O)NC(CO)CO)c1I` [Iopamidol], the normalised cell viability came out at 0.952 ± 0.093 (treatment time: 3 days) and 1.09 ± 0.06 (treatment time: 6 days).

With `COc1cc(NS(=O)(=O)c2ccc(N)cc2)ncn1` [Sulfamonomethoxine], the normalised cell viability reads like this: (treatment time: 3 days) 1.02 ± 0.057; (treatment time: 6 days) 1.05 ± 0.031.

For the compound `CC(C)Cn1cnc2c(N)nc3ccccc3c21` [Imiquimod], the normalised cell viability by setting is: (treatment time: 3 days) 1.11 ± 0.044; (treatment time: 6 days) 1.02 ± 0.064.

For the compound `Clc1ccccc1CN1CCc2sccc2C1` [Ticlopidine hydrochloride], the normalised cell viability worked out at 1.1 ± 0.032 (treatment time: 3 days) and 1.08 ± 0.064 (treatment time: 6 days).

`CC(C)NCC(O)c1ccc(O)c(O)c1` (single isomer, unassigned; (+)) [(+)-Isoproterenol (+)-bitartrate salt]: the normalised cell viability runs as follows: (treatment time: 3 days) 1.028 ± 0.0063; (treatment time: 6 days) 0.926 ± 0.063.

For `CCN(CC)CCOC(=O)C(Cc1cccc2ccccc12)CC1CCCO1` (centres undefined) [Nafronyl oxalate], the normalised cell viability by setting is: (treatment time: 3 days) 0.1613 ± 0.00033; (treatment time: 6 days) 0.14 ± 0.0088.

As to `C1CCC(C(CC2CCCCN2)C2CCCCC2)CC1` (centres undefined) [Perhexiline maleate], the normalised cell viability is 0.126 ± 0.011 (treatment time: 3 days) and 0.109 ± 0.0083 (treatment time: 6 days).

Turning to `Nc1ccc(S(=O)(=O)Nc2ccnn2-c2ccccc2)cc1` [Sulfaphenazole], the normalised cell viability was 1.01 ± 0.011 (treatment time: 3 days) and 1.03 ± 0.031 (treatment time: 6 days).

On to `CCOC(=O)Nc1ccc2c(c1)N(C(=O)CCN1CCOCC1)c1ccccc1S2` [Moricizine hydrochloride], for which the normalised cell viability is 1.1 ± 0.13 (treatment time: 3 days) and 1.13 ± 0.083 (treatment time: 6 days).

For `NNc1nncc2ccccc12` [Hydralazine hydrochloride], the normalised cell viability was found to be 0.9847 ± 0.0028 (treatment time: 3 days) and 1.03 ± 0.027 (treatment time: 6 days).

For the compound `CC(=O)Nc1ccc(CC(=O)O)cc1` [Actarit], the normalised cell viability is, setting by setting: (treatment time: 3 days) 1.05 ± 0.015; (treatment time: 6 days) 1.03 ± 0.038.

In the case of `CN[C@H](CC(C)C)C(=O)N[C@H]1C(=O)N[C@@H](CC(N)=O)C(=O)N[C@H]2C(=O)N[C@H]3C(=O)N[C@H](C(=O)N[C@H](C(=O)O)c4cc(O)cc(O)c4-c4cc3ccc4O)[C@H](O)c3ccc(c(Cl)c3)Oc3cc2cc(c3O[C@@H]2O[C@H](CO)[C@@H](O)[C@H](O)[C@H]2O[C@H]2C[C@](C)(N)[C@H](O)[C@H](C)O2)Oc2ccc(cc2Cl)[C@H]1O` [Vancomycin hydrochloride], the normalised cell viability is, setting by setting: (treatment time: 3 days) 0.159 ± 0.01; (treatment time: 6 days) 0.141 ± 0.0064.

Take `COc1ccc2[nH]cc(CCNC(C)=O)c2c1` [Melatonin]: the normalised cell viability amounted to 1.16 ± 0.068 (treatment time: 3 days) and 1 ± 0.058 (treatment time: 6 days).

As for `CCN(CC)CCOC(=O)C(c1ccccc1)C1CCCCC1` (centres undefined) [Drofenine hydrochloride], the normalised cell viability was 1.02 ± 0.038 (treatment time: 3 days) and 1.02 ± 0.07 (treatment time: 6 days).

Take `CCN(CC)CCCC(C)Nc1c2ccc(Cl)cc2nc2ccc(OC)cc12` (centres undefined) [Quinacrine dihydrochloride dihydrate]: the normalised cell viability (treatment time: 3 days) amounted to 0.123 ± 0.011 and the normalised cell viability (treatment time: 6 days) stood at 0.108 ± 0.009.

With `CC(C)(C)c1ccc(C(O)CCCN2CCC(C(O)(c3ccccc3)c3ccccc3)CC2)cc1` (centres undefined) [Terfenadine], the normalised cell viability is 0.13 ± 0.0051 (treatment time: 3 days) and 0.1 ± 0.0041 (treatment time: 6 days).
